{"source": "PubChem BioAssay AID1851", "about": "(National Center for Advancing Translational Sciences (NCATS), 2009)", "note": "“And” between values parts separate entries of the source, which are not always exact repeats. Equal entries are not always repeated. Out of some 16,000 compounds screened, about 5,700 (36%) were called active. Roughly 24% stayed inconclusive and do not appear here. The list shows a part of the results. Unmarked numbers belong to inactive results. The call rests on the fitted dose curve; in most records, active means well fitted curve in the direction sought with a large enough effect; inconclusive means small, poorly fitted or top-dose-only effect, or effect the other way; inactive means no such curve, though single readings can be large or run the other way. On the % scale 0 is the no-effect control and ±100 the full control effect."}
{"target": "Cytochrome P450 1A2 (Homo sapiens) (UniProt P05177)", "sequence (P05177 whole entry, looked up)": "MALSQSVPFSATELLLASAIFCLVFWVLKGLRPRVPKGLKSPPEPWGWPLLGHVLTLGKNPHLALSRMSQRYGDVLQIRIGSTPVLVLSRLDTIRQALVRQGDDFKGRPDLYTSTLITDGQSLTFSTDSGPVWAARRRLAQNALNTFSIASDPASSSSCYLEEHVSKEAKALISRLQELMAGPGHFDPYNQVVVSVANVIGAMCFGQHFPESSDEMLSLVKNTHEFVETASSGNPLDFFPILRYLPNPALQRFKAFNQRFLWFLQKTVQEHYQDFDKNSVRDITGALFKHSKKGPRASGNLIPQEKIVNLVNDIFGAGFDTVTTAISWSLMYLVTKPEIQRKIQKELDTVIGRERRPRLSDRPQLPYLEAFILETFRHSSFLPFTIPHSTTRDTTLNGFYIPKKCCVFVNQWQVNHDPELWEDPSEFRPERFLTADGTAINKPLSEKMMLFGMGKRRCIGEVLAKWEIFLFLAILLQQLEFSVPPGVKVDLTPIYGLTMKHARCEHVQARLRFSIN", "assay": "Cytochrome panel assay with activity outcomes", "conditions": "recombinant CYP, pro-luciferin dealkylation, luminescence, p450-cyp1a2; series mostly up to 57.1 µM"}
{"smiles": "CCc1ccc(N(C(=O)c2snc(C(N)=O)c2N)C(C(=O)NCCC(C)C)c2c[nH]c3ccccc23)cc1", "note": "(centres undefined)", "AC50": "inactive"}
{"smiles": "COCCn1c(=O)c(C)nc2cnc(Oc3cccc(Cl)c3)nc21", "AC50": "12.6 µM (active)"}
{"smiles": "CN(C)C(=O)N1CCCC(C(=O)NCCc2ccccc2)C1", "note": "(centres undefined)", "AC50": "inactive"}
{"smiles": "CO[C@H]1COC(=O)C/C=C\\[C@@H](C)COC(=O)[C@@H](OCc2ccccc2)/C=C\\[C@@H]1C", "activity, negative = inhibition": "-1.45% [at 11.4 µM]"}
{"smiles": "O=C(O)[C@@H]1[C@@H](C(=O)Nc2ncccn2)[C@@H]2C=C[C@@H]1O2", "activity, negative = inhibition": "-13.2% [at 2.29 µM]"}
{"smiles": "N#Cc1ccccc1-c1ccc2ncnc(NC3CC3)c2c1", "AC50": "0.1 µM (active)"}
{"smiles": "CCNc1ncc2nc(-c3cn(C)c4ccccc34)c(=O)n(CCC#N)c2n1", "AC50": "5.01 µM (active)"}
{"smiles": "O=C(Nc1ccccc1)c1cc(-c2ccccc2Cl)no1", "AC50": "0.794 µM (active)"}
{"smiles": "CC1(C)S[C@@H]2[C@H](NC(=O)[C@@H](NC(=O)N3CCNC3=O)c3ccccc3)C(=O)N2[C@H]1C(=O)O", "activity, negative = inhibition": "1.79% [at 25.6 µM]"}
{"smiles": "CC(C)(C)c1nc(SCC(=O)Nc2ccc(N3CCOCC3)cc2)c2ccccc2n1", "AC50": "inactive"}
{"smiles": "O=C(NCCC[N+]1=CC=N[C@H]1c1ccccc1)N1CCCc2nc(-c3ccc(Br)cc3)ccc21", "activity, negative = inhibition": "7.37% [at 11.4 µM]"}
{"smiles": "Cc1ccc(C(=O)O)cc1N1C(=O)c2cccc3cc(Br)cc(c23)C1=O", "AC50": "inactive"}
{"smiles": "Cc1ccc(C(=O)N/C(=C/C=C/c2ccccc2)C(=O)NCc2ccco2)cc1", "AC50": "inactive"}
{"smiles": "Cc1cc(C)c(C#N)c(SCC(=O)c2ccc(Cl)cc2Cl)n1", "AC50": "2.24 µM (active)"}
{"smiles": "O=C(CCCCn1c(=O)c2ccccc2n(CC(=O)NC2CCCC2)c1=O)NC1CCCC1", "AC50": "inactive"}
{"smiles": "Cc1nc2ncnn2c(C)c1CCC(=O)NCCC1=CCCCC1", "AC50": "inactive"}
{"smiles": "CC(=O)Nc1ccccc1C(=O)C(=O)O", "AC50": "inactive"}
{"smiles": "O=C(C1CCN(S(=O)(=O)c2cccc3nsnc23)CC1)N1CCN(c2ccccc2F)CC1", "AC50": "inactive"}
{"smiles": "O=Nc1c(-c2c(O)[nH]c3ccccc23)[nH]c2ccccc12", "AC50": "0.0316 µM (active)"}
{"smiles": "O=C1CCCN1CC(O)CS(=O)(=O)c1ccccc1", "note": "(centres undefined)", "AC50": "inactive"}
{"smiles": "O=C(O)C1=CCCNC1", "AC50": "inactive"}
{"smiles": "C=CCNC(=O)c1csc(-c2ccccc2)n1", "AC50": "0.631 µM (active)"}
{"smiles": "COc1cc([C@H]2c3cc4c(cc3[C@@H](O)[C@@H]3COC(=O)[C@H]23)OCO4)cc(OC)c1OC", "AC50": "inactive"}
{"smiles": "CC(=O)NCCNc1ncnc2ccc(-c3c(C)noc3C)cc12", "AC50": "15.8 µM (active)"}
{"smiles": "CN(C)CCC=C1c2ccccc2C=Cc2ccccc21", "AC50": "inactive"}
{"smiles": "N[C@@H]1CONC1=O", "AC50": "inactive"}
{"smiles": "CO[C@H]1COC(=O)C/C=C\\[C@H](C)[C@@H](NS(=O)(=O)c2ccc(C)cc2)COC(=O)CCC[C@@H]1C", "activity, negative = inhibition": "1.16% [at 11.4 µM]"}
{"smiles": "Cc1ccc(C)c(C(=O)CN2C(=O)c3ccccc3S2(=O)=O)c1", "AC50": "inactive"}
{"smiles": "CC(=O)N1N=C(c2cccc([N+](=O)[O-])c2)OC1c1ccccc1Cl", "note": "(centres undefined)", "AC50": "14.1 µM (active)"}
{"smiles": "COc1ccc(C2CC(=O)CC(=O)C2n2cncn2)cc1", "note": "(centres undefined)", "AC50": "inactive"}
{"smiles": "CCN(CC)C(=O)CSc1nnc(CNc2ccc(F)cc2)o1", "AC50": "inactive"}
{"smiles": "NC(=S)N/N=C/c1ccccc1OCc1cccc(Cl)c1", "AC50": "2.24 µM (active)"}
{"smiles": "O=S1(=O)[C@H]([C@H]2CC3c4ccccc4C2c2ccccc23)[C@@H](N2CCCCC2)[C@@H]1c1ccccc1", "activity, negative = inhibition": "1.63% [at 2.29 µM]"}
{"smiles": "O=C(Nc1ccccc1)N1CCC2(CC1)CCN(C(=O)c1csnn1)CC2", "AC50": "inactive"}
{"smiles": "COC(=O)C/C=C\\[C@@H](C)[C@@H](/C=N\\O[C@@H](C)c1cn([C@H](CO)Cc2ccccc2)nn1)OC", "activity, negative = inhibition": "-11.5% [at 11.4 µM] and 12.6% [at 11.4 µM]"}
{"smiles": "COCCn1c(=O)c(-c2ccc(Cl)cc2)nc2cnc(Oc3ccccc3)nc21", "AC50": "0.794 µM (active)"}
{"smiles": "Cn1c(=O)[nH]c(=O)c2c1nc(NCCCO)n2CCCc1ccccc1", "AC50": "inactive"}
{"smiles": "Cc1ccc(-c2cc(C(=O)NCc3ccco3)c3ccccc3n2)s1", "AC50": "6.31 µM (active)"}
{"smiles": "Cc1cccc(CNc2ncnc3ccc(-c4c(C)noc4C)cc23)c1", "AC50": "5.01 µM (active)"}
{"smiles": "COc1ccc(-c2cc(C(F)(F)F)nc(NC3CCCC3)n2)cc1OC", "AC50": "2.82 µM (active)"}
{"smiles": "O=C(CCNc1cccc(Cl)c1)c1cccs1", "AC50": "10 µM (active)"}
{"smiles": "CCOC(=O)c1cnc(N(C)C)nc1SC(=N)N", "activity, negative = inhibition": "-22.6% [at 2.29 µM]"}
{"smiles": "CCC/C=C(\\CCC)C(NC(=O)OCC(C)C)c1ccc(C(=O)OC)cc1", "note": "(centres undefined)", "AC50": "15.8 µM (active)"}
{"smiles": "COCc1c(C(=O)OCC(=O)N2c3ccccc3NC(=O)C2(C)C)oc2ccccc12", "AC50": "0.562 µM (active)"}
{"smiles": "Cc1cnc(CNc2nc(-c3ccc(N(C)C)cc3)nc3ccccc23)cn1", "AC50": "3.16 µM (active)"}
{"smiles": "Cc1ccc(N=Nc2c(=O)[nH]n3c(C)cc(C)nc23)cc1", "AC50": "12.6 µM (active)"}
{"smiles": "COc1ccc(CNc2ncncc2-c2ccc3c(c2)OCO3)c(OC)c1", "AC50": "0.501 µM (active)"}
{"smiles": "COc1cc2nc(N3CCN(C(=O)[C@@H]4CCCO4)CC3)nc(N)c2cc1OC", "AC50": "inactive"}
{"smiles": "CN(C)c1ccc(N=Cc2nc(-c3ccccc3)oc2O)cc1", "AC50": "0.398 µM (active)"}
{"smiles": "COC(=O)c1ccc2ccn(CC(=O)NC3CCCCC3)c2c1", "AC50": "inactive"}
{"smiles": "C/C(CCC(=O)OC[C@@H]1O[C@H](C#Cc2ccccc2)C=C[C@@H]1Oc1ccc(C)cc1)=N/O[C@@H](C)CN1CCCc2nc(C)c(C)cc21", "activity, negative = inhibition": "-8.42% [at 11.4 µM]"}
{"smiles": "O=C(CC(=O)NN=C1CCCC1)NCCc1ccccc1", "AC50": "inactive"}
{"smiles": "CC(O)(CS(=O)(=O)Cc1ccc(Cl)cc1)C(=O)Nc1cccc(C(F)(F)F)c1", "note": "(centres undefined)", "AC50": "inactive"}
{"smiles": "CN(C)c1ncnc2ccc(-c3ccoc3)cc12", "AC50": "0.794 µM (active)"}
{"smiles": "Cc1nc2nc(C)c(CCC(=O)NCCCN3CCN(c4cccc(Cl)c4)CC3)c(C)n2n1", "AC50": "inactive"}
{"smiles": "COc1ccc(-c2cc(C(F)(F)F)nc(NCc3cccnc3)n2)cc1", "AC50": "0.794 µM (active)"}
{"smiles": "Cc1nc2sccc2c(=O)n1-c1cccc(Cl)c1", "AC50": "11.2 µM (active)"}
{"smiles": "Nc1nc(Br)c2ccccc2c1-c1ccc(F)cc1", "AC50": "1.26 µM (active)"}
{"smiles": "Cc1cc(OC(=O)c2cc(F)c(F)cc2Cl)nc(C)n1", "AC50": "inactive"}
{"smiles": "COc1ccc(/C(C)=N/NC(=O)c2ccc(CSc3cccc4cccnc34)cc2)cc1OC", "AC50": "11.2 µM (active)"}
{"smiles": "O=C(NNC(=O)c1ccccc1-n1cccc1)c1ccccc1", "AC50": "inactive"}
{"smiles": "CCCCN(C(=O)NC(=O)Nc1ccccc1OCC)S(C)(=O)=O", "AC50": "20 µM (active)"}
{"smiles": "O=[N+]([O-])c1ccc(Cl)c(/C=N/N2CCN(Cc3ccccc3)CC2)c1", "AC50": "2.51 µM (active)"}
{"smiles": "CC(C)CN=C(N)N=C(N)N", "activity, negative = inhibition": "-9.85% [at 11.4 µM]"}
{"smiles": "COc1ccc(C[C@H](N)C(=O)N[C@@H]2[C@H](O)[C@H](n3cnc4c(N(C)C)ncnc43)O[C@@H]2CO)cc1", "AC50": "inactive"}
{"smiles": "Cc1ccc(S(=O)(=O)N[C@H](CN)C(=O)O)cc1", "activity, negative = inhibition": "-18.5% [at 2.29 µM]"}
{"smiles": "Cc1ccc(CNC(=O)C2(NC(=O)Nc3ccc(C)cc3)CCCCC2)cc1", "AC50": "inactive"}
{"smiles": "C[C@@H]1C[C@H](C)CN(S(=O)(=O)c2cc(Cl)c(Oc3ccc([N+](=O)[O-])cc3Cl)c(Cl)c2)C1", "activity, negative = inhibition": "-15.8% [at 11.4 µM]"}
{"smiles": "O=C(Nc1cccc(C(=O)Nc2ccc(S(=O)(=O)O)c3cc(S(=O)(=O)O)cc(S(=O)(=O)O)c23)c1)Nc1cccc(C(=O)Nc2ccc(S(=O)(=O)O)c3cc(S(=O)(=O)O)cc(S(=O)(=O)O)c23)c1", "AC50": "inactive"}
{"smiles": "Cc1oc(=O)c(NC(=O)c2ccccc2)cc1C(=O)c1ccccc1", "AC50": "12.6 µM (active)"}
{"smiles": "C=CCNc1nc(-c2ccc(Cl)cc2)cs1", "AC50": "2.24 µM (active)"}
{"smiles": "COCC(=O)N1CCC2(CC1)CN(C(=O)Nc1ccc(OC)cc1)C2", "AC50": "inactive"}
{"smiles": "COC(=O)N/N=C\\C=C\\c1ccc2c(c1)OCO2", "AC50": "inactive"}
{"smiles": "CCCc1cc(=O)oc2cc(OCC(=O)N3CCc4ccccc43)ccc12", "AC50": "inactive"}
{"smiles": "O=c1cnc2cnc(Oc3cccc(Cl)c3)nc2n1C[C@H]1CCCO1", "AC50": "5.01 µM (active)"}
{"smiles": "Cc1c(C#N)c(=O)oc2ccc3ccccc3c12", "AC50": "0.126 µM (active)"}
{"smiles": "CC[C@@H](Nc1ncnc2nc[nH]c12)C(=O)O", "activity, negative = inhibition": "-2.91% [at 11.4 µM]"}
{"smiles": "COC(=O)[C@@]1(Cc2ccccc2)[C@H]2c3cc(C(=O)N(C)C)n(Cc4ccsc4Br)c3C[C@H]2CN1C(=O)c1ccccc1", "AC50": "inactive"}
{"smiles": "COc1ccc(C(=O)N/N=C/c2cccc3cccnc23)cc1", "AC50": "2 µM (active)"}
{"smiles": "C[N+](C)(C)CCN(Cc1ccc(Cl)cc1)c1ccccn1", "AC50": "inactive"}
{"smiles": "O=C(c1ccccc1)c1c[nH]c(C(=O)NCc2cccnc2)c1", "AC50": "3.55 µM (active)"}
{"smiles": "CC(=O)OC[C@@H]1O[C@H](C/C=N\\O[C@@H](C)CN2CCCCc3nc(C)c(C)cc32)C=C[C@@H]1OC(C)=O", "activity, negative = inhibition": "-2.17% [at 11.4 µM]"}
{"smiles": "O=C(O)[C@@H]1C[C@@H](C(=O)O)N1", "AC50": "31.6 µM (active)"}
{"smiles": "Cc1ccc(-n2c(SCC(=O)NCc3ccco3)nc3sc4c(c3c2=O)CC(C)(C)SC4)cc1", "AC50": "inactive"}
{"smiles": "Cc1cccc(CNc2ccnc(-c3cccc(C#N)c3)n2)c1", "AC50": "0.398 µM (active)"}
{"smiles": "COc1ccccc1CNc1ncnc2ccc(-c3ccccc3OC)cc12", "AC50": "1 µM (active)"}
{"smiles": "O=C(NCCc1ccc(Cl)cc1)c1ncn[nH]1", "AC50": "20 µM (active)"}
{"smiles": "Cc1ccc(C)c(/C(O)=C2\\C(=O)C(=O)N(Cc3cccnc3)C2c2cccnc2)c1", "note": "(centres undefined)", "AC50": "25.1 µM (active)"}
{"smiles": "N#CCCn1c(=O)c(-c2cccs2)nc2cnc(Oc3cccc(Cl)c3)nc21", "AC50": "3.16 µM (active)"}
{"smiles": "CCCC1S/C(=N/N=C/c2ccc(OC)cc2)N(Cc2ccc(OC)cc2)C1=O", "note": "(centres undefined)", "AC50": "inactive"}
{"smiles": "O=C(O)c1cccnc1C(=O)O", "AC50": "inactive"}
{"smiles": "Cc1nn(CC(=O)NCc2ccccc2)c(C)c1[N+](=O)[O-]", "AC50": "inactive"}
{"smiles": "COc1ccccc1CN1CCCC2(CCN(C(=O)c3ccco3)CC2)C1", "AC50": "inactive"}
{"smiles": "NNCCc1ccccc1", "AC50": "3.16 µM (active) and 1 µM (active)"}
{"smiles": "Nc1nc(N)c2[nH]cnc2n1", "note": "(tested in a mixture with another compound)", "activity, negative = inhibition": "-5.45% [at 2.29 µM]"}
{"smiles": "CCOC(=O)N1CCN(S(=O)(=O)Cc2ccccc2)CC1", "AC50": "inactive"}
{"smiles": "CC(C)(C)c1ccc(OCC(=O)NNC(=O)CCc2ccccc2)cc1", "AC50": "inactive"}
{"smiles": "c1ccc(CNc2cc(-c3ccoc3)ncn2)cc1", "AC50": "25.1 µM (active)"}
{"smiles": "NCc1ccc(S(N)(=O)=O)cc1", "activity, negative = inhibition": "-4.42% [at 25.6 µM]"}
